Assay outcomes: PubChem, The Scripps Research Institute Molecular Screening Center
Most compounds without a hit are left out; they make up all but 2.9% or so of the library.
LYPLA2 inh: LYPLA2 (human) inhibition in PME1 counter-screen. O95372. recombinant LYPLA2, FP-Rh probe fluorescence polarization. inhibition, % at 5.9 µM. actives 0.38% (n = 320,000). AID 2177;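 active means inhibition above the screen-wide mean plus 3 SD, limit set per campaign, cut at about 26% in these data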;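 further: 0% = LYPLA2 with DMSO and 100% = wells lacking LYPLA2 enzyme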
Target sequence (O95372 whole entry, looked up): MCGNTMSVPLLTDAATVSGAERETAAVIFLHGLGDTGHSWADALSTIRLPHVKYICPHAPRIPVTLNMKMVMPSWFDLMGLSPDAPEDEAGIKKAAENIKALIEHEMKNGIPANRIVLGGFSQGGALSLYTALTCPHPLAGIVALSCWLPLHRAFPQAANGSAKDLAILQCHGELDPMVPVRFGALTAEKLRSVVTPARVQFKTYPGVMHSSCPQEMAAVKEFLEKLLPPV
PAFAH1B2 FP inh: inhibitors of human PAFAH1B2 | recombinant PAFAH1B2, FP-rhodamine activity probe, fluorescence polarization | inhibition, % at 3.39 µM | actives 1.2% (n = 340,000);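 active means inhibition above the mean of all tested compounds plus 3 SD, cut at about 24% in these data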;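 further: 0% = enzyme with DMSO and 100% = wells lacking PAFAH1B2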
Target sequence (P68402 whole entry, looked up): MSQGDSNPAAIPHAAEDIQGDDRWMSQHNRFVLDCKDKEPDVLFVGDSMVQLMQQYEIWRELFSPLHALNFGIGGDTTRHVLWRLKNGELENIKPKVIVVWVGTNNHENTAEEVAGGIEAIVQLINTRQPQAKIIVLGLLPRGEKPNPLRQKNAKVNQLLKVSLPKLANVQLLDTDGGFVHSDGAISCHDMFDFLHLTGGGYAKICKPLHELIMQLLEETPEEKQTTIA
PAFAH2 inh: inhibitors of human PAFAH2; Q99487; recombinant PAFAH2, FP-rhodamine activity probe, fluorescence polarization; inhibition, % at 3.39 µM; actives 0.99% (n = 340,000); AID 492956;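 active means inhibition above the mean over all tested compounds plus 3 SD, cut at about 30% in these data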;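 further: inhibitors block probe labeling of enzyme so polarization drops; 0% = enzyme with DMSO and 100% = wells lacking PAFAH2 protein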
pPAFAH FP inh: inhibitors of human plasma PAF acetylhydrolase (pPAFAH) | recombinant pPAFAH, FP-rhodamine probe fluorescence polarization | Q13093 | inhibition, % at 3.39 µM | AID 463082 | actives 1.5% (n = 330,000);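 active means inhibition above the mean inhibition across the screen plus 3 SD, cut at about 25% in these data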;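 further: inhibitors block binding of the rhodamine activity-based probe so polarization drops; 0% = enzyme with DMSO and 100% = wells lacking pPAFAH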
PAFAH1B3 inh: blocks human PAF acetylhydrolase 1B catalytic subunit 3 | AID 492972 | actives 0.28% (n = 340,000) | recombinant PAFAH1B3, FP-rhodamine probe, fluorescence polarization | inhibition, % at 3.39 µM;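 active means inhibition above the screen-wide average of all tested compounds plus 3 SD, cut at about 25% in these data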;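 further: 0% = enzyme with DMSO only and 100% = wells lacking PAFAH1B3 protein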
Target sequence (Q15102 whole entry, looked up): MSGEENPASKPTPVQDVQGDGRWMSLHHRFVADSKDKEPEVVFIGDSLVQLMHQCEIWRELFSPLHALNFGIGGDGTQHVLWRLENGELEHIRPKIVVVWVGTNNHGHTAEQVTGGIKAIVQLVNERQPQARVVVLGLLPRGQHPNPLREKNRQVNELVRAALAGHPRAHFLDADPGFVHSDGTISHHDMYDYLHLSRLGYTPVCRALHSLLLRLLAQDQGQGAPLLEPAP
LYPLA1 inh: LYPLA1 (human) inhibition in PME1 counter-screen; AID 2174; O75608; recombinant LYPLA1, FP-Rh probe fluorescence polarization; inhibition, % at 5.9 µM; actives 0.16% (n = 320,000);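 active means inhibition above the mean of all tested compounds plus 3 SD, set per campaign, cut at about 14% in these data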;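 further: inhibitors block serine hydrolase probe labeling of LYPLA1 so polarization falls; 0% = enzyme with DMSO and 100% = wells lacking LYPLA1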
pPAFAH FP conf: confirmation of human plasma PAF acetylhydrolase (pPAFAH) inhibitors; shares compounds with pPAFAH FP inh; recombinant pPAFAH, FP-Rh probe fluorescence polarization; inhibition, % at 3.39 µM; actives 72% (n = 2,300); AID 463230;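 active means mean inhibition of the triplicate above the hit cutoff set for the earlier primary screen, cut at about 25% in these data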;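 further: 0% = enzyme with DMSO and 100% = wells lacking pPAFAH enzyme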
* = called active by the depositor; . = no result given.

SMILES | LYPLA2 inh | PAFAH1B2 FP inh | PAFAH2 inh | pPAFAH FP inh | PAFAH1B3 inh | LYPLA1 inh | pPAFAH FP conf
COc1cccc(NC(=O)Nc2nc(-c3ccc(OC)c(OC)c3)cs2)c1 | -20 | 15 | 2 | 36* | 21 | -26 | 14
O=C1NC(=Nc2ccc(O)cc2)S/C1=C\C=C\c1ccco1 | -4 | 1 | 8 | 53* | 10 | -4 | 14
Cc1cc(NC(=O)CSc2nnnn2-c2ccccc2F)no1 | 3 | 4 | -3 | 4 | 5 | 3 | .
Cc1cccc(C)c1NC(=O)CN1C(=O)C2CC=CCC2C1=O (stereo unspecified) | 5 | -1 | 6 | 3 | -7 | 3 | .
O=C(COC(=O)c1cccnc1Cl)NC1CCCc2ccccc21 (stereo unspecified) | . | 14 | 27 | 2 | 8 | . | .
O=C(Nc1cccc(S(=O)(=O)Nc2ccc(Cl)cc2)c1)c1ccc(Cl)nc1 | -33 | -1 | -16 | 41* | -15 | -15 | 34*
O=C(CCS(=O)(=O)Cc1ccccc1)N1CCN(c2ccc([N+](=O)[O-])cc2)CC1 | 14 | 5 | 6 | 20 | 3 | 2 | .
CCCCCCC#Cc1ccc2c(c1)COc1c3ccccc3nn1-2 | -11 | -3 | 2 | 4 | -4 | -5 | .
CCC(C(=O)NC1CCCC1)N(C(=O)Cn1nnc(-c2ccc(OC)c(OC)c2)n1)c1cccc(O)c1 (stereo unspecified) | -2 | 6 | -5 | 3 | -8 | -1 | .
O=C(Nc1ncccc1O)c1ccc2ccccc2c1 | 3 | 0 | 12 | -2 | 3 | -2 | .
O=C(O)c1ccc(N=Nc2c(O)ccc3ncccc23)cc1 | -1 | 14 | 6 | 39* | 33* | -4 | 56*
O=C(/C=C/c1cccs1)c1cc(Br)ccc1OC(=O)N1CCOCC1 | 7 | 3 | 84* | 64* | 0 | 1 | 61*
CCOc1ccc(C(=O)N2CCN(c3cnn(-c4ccccc4)c(=O)c3Cl)CC2)cc1 | 5 | 1 | -1 | -5 | 6 | 2 | .
O=C(Nc1ccccc1C(=O)NCc1ccccc1)c1ccccc1 | -5 | 5 | -11 | 3 | 5 | -2 | .
O=C(COC(=O)/C=C/c1ccc(Cl)cc1Cl)NCCC1=CCCCC1 | -1 | 1 | -4 | 5 | 3 | -4 | .
Nc1cc2nc3ccccc3oc-2cc1=O | 9 | 4 | 4 | 36* | 10 | 0 | 8
COc1ccc2nc(NC(=O)CSc3nnc(C)n3N)sc2c1 | -1 | 6 | 0 | 38* | -2 | -1 | 7
COCCN(C(=O)c1ccc(C#N)cc1)c1c(N)n(Cc2ccccc2)c(=O)[nH]c1=O | 8 | 6 | 5 | 2 | 2 | 3 | .
Nc1ccc(N2CCN(CCCCN3C(=O)C4CCCN4C3=O)CC2)cc1 (stereo unspecified) | 29* | 0 | 6 | 70* | 5 | 7 | 13
CN(C(=O)COC(=O)c1ccc2c(c1)OCO2)c1c(N)n(Cc2ccccc2)c(=O)[nH]c1=O | 5 | 12 | 3 | 1 | 3 | 0 | .
O=C(O)CCN1C(=O)/C(=C\c2cccc(Oc3ccccc3)c2)SC1=S | 16 | 28* | 12 | 36* | 9 | 9 | 17
CN(C)c1cccc(C(=O)N2CCCC(CCC(=O)N3CCN(c4ccccn4)CC3)C2)c1 (stereo unspecified) | -1 | 0 | -2 | 0 | 1 | 0 | .
COc1cc(CNC2CCC(C)C2)cc(OC)c1 (stereo unspecified) | 8 | 1 | 2 | 3 | -4 | -2 | .
O=c1nc2s/c(=C\c3ccco3)c(=O)n2nc1Cc1ccc(F)cc1 | 1 | 0 | 4 | 40* | 8 | -1 | 19
C/C(=N\NC(=O)c1nc2ccccn2c1C)c1cc2ccccc2o1 | 2 | 4 | 6 | -1 | 5 | -7 | .
SMILES | LYPLA2 inh | PAFAH1B2 FP inh | PAFAH2 inh | pPAFAH FP inh | PAFAH1B3 inh | LYPLA1 inh | pPAFAH FP conf
CNc1ccc(Br)cc(C(=O)/C=C/c2ccc(OC)cc2)c1=O | -2 | 8 | 16 | 43* | 9 | 1 | 13
N#Cc1ccsc1NC(=O)CSc1nncs1 | . | 3 | 13 | 11 | 13 | . | .
O=C(/C(=N/N=C/c1ccc(O)c(O)c1O)c1ccccc1)c1ccccc1 | -15 | -11 | 4 | 80* | -14 | -14 | 85*
O=C1c2oc3ccccc3c(=O)c2C(c2ccccn2)N1Cc1ccccc1 (stereo unspecified) | -6 | 3 | -2 | -9 | 1 | 0 | .
O=C(NCCc1ccccc1)NC(Cc1ccccc1)C(=O)O (stereo unspecified) | . | 7 | -4 | . | 10 | . | .
C/C(=C\C(=O)c1cccnc1)Nc1ccc(O)cc1 | 9 | 0 | -3 | 38* | 3 | 2 | -4
C[n+]1cn(Cc2ccc(C#N)cc2)c2ccccc21 | 0 | 8 | 5 | -1 | 9 | 1 | .
O=C(Oc1ccc(OC(=O)C2CCC2)cc1)C1CCC1 | 13 | 3 | 3 | 42* | 1 | 4 | -3
COc1cc2nc(CN3CCOCC3)n(CC(=O)N3CCCCCC3)c(=O)c2cc1OC | -2 | 2 | 2 | 56* | 3 | 0 | 5
C[C@@H]1[C@H]2[C@@H](O[C@@H]3O[C@H](CO)[C@@H](O)[C@H](O)[C@H]3O)OC=C(C(=O)O)[C@H]2C[C@@H]1O | 10 | 6 | 0 | 0 | 3 | 4 | .
CCN(CC)C(=O)C(C)N(C#N)c1nc(NC(C)C)nc(NC(C)C)n1 (stereo unspecified) | 2 | 2 | 5 | -1 | 7 | -2 | .
O=C(CSc1n[nH]c(-c2ccccc2)n1)c1ccc(O)c(O)c1 | 6 | 7 | 23 | 42* | 20 | -2 | 68*
N#C/C(=C\c1ccc(O)c(O)c1)C(=O)c1ccc(O)c(O)c1 | 5 | 54* | 79* | 93* | 38* | 0 | 85*
Cc1cccc(NS(=O)(=O)c2ccc3[nH]c(=O)oc3c2)c1C | . | -3 | 3 | 68* | 12 | . | 70*
Cn1cc(C(=O)OCC2CCN(CCNS(C)(=O)=O)CC2)c2ccccc21 | -1 | 2 | -2 | -5 | -2 | -4 | .
CCOC(=O)C1=C(C)NC2=C(C(=O)c3ccccc32)C1c1ccc([N+](=O)[O-])o1 (stereo unspecified) | 2 | 2 | 19 | 20 | 8 | -6 | .
COC(=O)c1cc(C(=O)N2CCN(C(=O)c3ccco3)CC2)cc([N+](=O)[O-])c1 | 8 | 0 | 3 | 0 | 5 | -1 | .
CCN1CCN(S(=O)(=O)c2ccc(C(C)(C)C)cc2)CC1 | 11 | 4 | -39 | 6 | 8 | 1 | .
CNc1ccc(Br)cc(C(=O)/C=C/c2cc(OC)ccc2OC)c1=O | 8 | 1 | 27 | 38* | 18 | -1 | 24
